Screening data (PubChem)
Only some compounds are listed: those with a hit (about 5.4% of all), similar ones and a draw of the others.
CSC inhib: blocks cancer stem cells; cancer stem cell-like cells viability, luminescence; inhibition, % at 7.5 µM; 300,000 compounds, 1.1% hits; AID 2717; in the data active = inhibition above about 75%; inconclusive = no clear call, values can overlap the other calls; tested in HMLE shEcad cells
Calb FLC: C. albicans growth modulation with fluconazole. C. albicans CaCi-2 (fluconazole-resistant clinical isolate) + fluconazole, Alamar Blue growth, 48 h. AID 1979. 300,000 compounds, 0.57% hits. growth inhibition, % (test concentration not listed);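 active = growth inhibition above about 58% in most replicates, limit read from the data, passing the limit was not always enough; inconclusive = exactly half the replicates above a set limit; inactive = most replicates below a set limit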;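 note: all wells also contain fluconazole at 8 µg/ml as a sub-toxic cotreatment; 0% = median of DMSO wells and 100% = median of geldanamycin control wells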
MPTP block: permeability transition pore inhibition; isolated mouse mitochondria, Ca2+ swelling absorbance, 30 min; inhibition, % at 10 µM; 360,000 compounds, 1.4% hits; AID 602449;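 active = inhibition of 50% or more, scaled per plate between neutral and stimulator controls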;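 note: 0% = DMSO wells given calcium and 100% = 1 mM EGTA wells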
Mdm2-MdmX inh: inhibitors of human Mdm2/MdmX interaction; inhibition, % at 8 µM; AID 485346; SaOS-2 split-luciferase Mdm2/MdmX complementation, luminescence; O15151+Q00987; 330,000 compounds, 3% hits;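 active = inhibition of at least 50% at 8 µM in the primary screen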
Target sequence (O15151 whole entry, looked up): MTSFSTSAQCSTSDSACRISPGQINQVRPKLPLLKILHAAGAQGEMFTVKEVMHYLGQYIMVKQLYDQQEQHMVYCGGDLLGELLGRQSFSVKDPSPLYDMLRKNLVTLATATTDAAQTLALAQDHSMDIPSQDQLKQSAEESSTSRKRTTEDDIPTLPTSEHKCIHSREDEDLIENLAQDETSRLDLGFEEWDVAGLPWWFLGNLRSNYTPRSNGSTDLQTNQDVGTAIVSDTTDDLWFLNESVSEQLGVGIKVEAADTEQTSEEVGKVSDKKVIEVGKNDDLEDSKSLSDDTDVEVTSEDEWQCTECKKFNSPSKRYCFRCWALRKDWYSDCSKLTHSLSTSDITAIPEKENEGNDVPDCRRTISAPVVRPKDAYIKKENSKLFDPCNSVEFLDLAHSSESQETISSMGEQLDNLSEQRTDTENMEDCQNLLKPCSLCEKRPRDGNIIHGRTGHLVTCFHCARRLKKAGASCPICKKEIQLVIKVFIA
Target sequence (Q00987 whole entry, looked up): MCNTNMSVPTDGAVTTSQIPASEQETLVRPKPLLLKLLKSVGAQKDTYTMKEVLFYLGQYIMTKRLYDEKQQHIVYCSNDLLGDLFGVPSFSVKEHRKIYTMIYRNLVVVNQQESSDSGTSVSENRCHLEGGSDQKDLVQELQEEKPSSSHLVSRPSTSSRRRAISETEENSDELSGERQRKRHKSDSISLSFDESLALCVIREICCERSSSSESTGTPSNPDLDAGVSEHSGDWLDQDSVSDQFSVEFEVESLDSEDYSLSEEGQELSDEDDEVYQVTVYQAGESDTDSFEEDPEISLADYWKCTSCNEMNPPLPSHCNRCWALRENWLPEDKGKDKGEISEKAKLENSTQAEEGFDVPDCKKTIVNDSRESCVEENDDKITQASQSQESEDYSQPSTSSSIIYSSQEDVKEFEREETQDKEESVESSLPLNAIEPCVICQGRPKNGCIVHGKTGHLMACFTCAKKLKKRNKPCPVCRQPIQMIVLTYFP
SKKanGAS inh: inhibitors of SKKanGAS S. pyogenes growth in kanamycin (SK-promoter or general growth effect); BacTiter-Glo, 6 h; inhibition, % at 7.5 µM; 300,000 compounds, 1.3% hits; AID 1662;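 active = mean replicate score, as percent of positive control median, at least 50; inconclusive = mean below 50 but one replicate at or above 50; inactive = mean and every replicate below 50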;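 note: strain carries kanamycin resistance gene driven by streptokinase promoter and grows in 40 µg/ml kanamycin; loss of luminescence reflects streptokinase promoter inhibition or plain growth inhibition; 0% = median of DMSO wells and 100% = positive control at its reference dose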
Beta apoptosis: beta cell apoptosis inhibition; AID 435005; INS-1E cytokine-induced death, ATP luminescence, 48 h; percent of positive-control rescue, neutral wells zero; 300,000 compounds, 0.8% hits; protection from apoptosis, % (concentration not given with the values);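 active = Every replicate reaches about 75%, or at least half do and their mean reaches it too, limit read from the data; inconclusive = At least half of replicates reach the limit but their mean does not; inactive = Under half of replicates reach the limit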;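 note: 0% = cytokine-treated negative control wells and 100% = positive control rescue; higher means more ATP so stronger rescue from cytokine killing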
MPTP counter: mitochondrial membrane potential, counter-screen | shares compounds with MPTP block | isolated mitochondria, Rhodamine 123 fluorescence | inhibition, % at 10 µM | 5,000 compounds, 78% hits | AID 624504; in the data active = inhibition above about 22%;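 note: 0% = DMSO vehicle and 100% = positive control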
MPTP abs DR: MPTP inhibition, dose response swelling confirmation. shares compounds with MPTP block. isolated mitochondria swelling, absorbance. IC50, µM. 780 compounds, 58% hits. AID 651561; in the data active = IC50 below about 20 µM
MPTP cs DR: MPTP inhibitor counter-screen activity, dose response; shares compounds with MPTP block; isolated mitochondria counterscreen, fluorescence read-out; IC50, µM; 780 compounds, 49% hits; AID 651564; in the data active = IC50 below about 80 µM
The depositor's hits bear a star; i = inactive; ? = inconclusive; nt = no result given.

SMILES | CSC inhib | Calb FLC | MPTP block | Mdm2-MdmX inh | SKKanGAS inh | Beta apoptosis | MPTP counter | others
Clc1cccc(Cl)c1/C=C/c1nc2ccccc2[nH]1 | -2 | 48 | 95* | -172 | 2 | 13 | 82*
COc1ccc2c(c1)c(C(C)=O)c(C)n2CCc1ccccc1 | -7 | -4 | 67* | 35 | -6 | -8 | 76*
S=C(NCc1cccnc1)Nc1cc(Cl)cc(Cl)c1 | 5 | -20 | 82* | -1 | -6 | -12 | 82*
Cc1cccc(NC(=O)Nc2ccc([N+](=O)[O-])cc2)n1 | 1 | 10 | 69* | -9 | -14 | 6 | 54*
CCn1c(COc2ccc3c(c2)OCO3)nnc1SCC(=O)c1ccc(Cl)cc1 | 8 | 2 | 58* | 13 | 1 | 5 | 79*
Cc1cc(C)c2[nH]c(=O)c(CN(CC3CCCO3)C(=S)Nc3ccccc3)cc2c1 (configuration not stated) | 12 | -8 | 3 | -4 | 4 | 0 | nt
Cc1ccc2[nH]c3c(c2c1)CCCC3C(N)=O (configuration not stated) | 12 | 0 | 0 | -1 | -3 | -2 | nt
Cc1[nH]n(-c2ncc(-c3ccc(Cl)cc3)s2)c(=O)c1C(c1ccc(Cl)cc1)C(C#N)C#N (configuration not stated) | 96* | -5 | 98* | -21 | 97* | -2 | 1
COc1ccc(-c2ccc3c(c2)S(=O)(=O)c2cccc(C(=O)NCc4ccccc4Cl)c2C3=O)cc1OC | -5 | nt | 0 | 22 | nt | 14 | nt
Cc1ccnc(SCC(=O)Nc2sc3c(c2C#N)CCCC3)n1 | 15 | -5 | 100* | -1 | 3 | 106* | 125*
CCOc1cc(S(=O)(=O)NC2CC2)c(OCC)cc1-n1cnnn1 | -5 | -21 | -2 | 17 | 1 | 2 | nt
CC1=C(C(=O)OCc2ccccc2)C(c2ccc(Br)cc2)NC(=O)N1CCCC(=O)O (configuration not stated) | -7 | -3 | nt | 1 | 0 | 3 | nt
Cc1ccc(C)c(N2CCN(CCCc3ccccc3)CC2)c1 | -8 | 5 | 0 | 11 | -1 | -12 | nt
CCOc1cc(NC(=O)C2CC2)c(OCC)cc1NC(=O)c1cccc(F)c1 | 8 | -3 | 106* | 8 | 1 | -4 | 0 | MPTP abs DR=>100;MPTP cs DR=>80
COCCC1CCCCN1C(=O)c1cc(COc2ccc(-n3cncn3)cc2)on1 (configuration not stated) | -13 | 3 | 92* | 24 | -3 | 87* | 100*
O=C(NC(=S)Nc1ccc(N2CCCC2)cc1)c1ccccc1[N+](=O)[O-] | -9 | -26 | 1 | 8 | 1 | 1 | nt
Cc1sc2ncnc(N3CCN(S(=O)(=O)c4ccccc4)CC3)c2c1C | nt | nt | 94* | 3 | nt | 99* | 89*
O=C(Cc1ccccc1F)Nc1nc(-c2cccs2)cs1 | 13 | -5 | 0 | -52 | 25 | -3 | nt
CCOC(=O)N1CCN(S(=O)(=O)c2ccc(C(=O)Nc3nnc(CC)o3)cc2)CC1 | nt | 6 | 1 | 8 | 1 | 2 | nt
C=CCC[C@H](Cc1ccc(F)cc1)C(=O)OC[C@@H](Cc1c[nH]c2ccccc12)NC(=O)[C@@H](CC=C)CC(=O)N[C@@H](CO)Cc1ccccc1 | 15 | nt | 1 | 45 | nt | 13 | nt
COc1cccc(OCc2cc(C(=O)N3CCC(c4ccncc4)CC3)no2)c1 | 13 | 19 | 80* | 24 | -15 | 40 | 75*
OCCNC(=S)NCCc1ccccc1 | 4 | -7 | -2 | -20 | 0 | 5 | nt
CCN(CC)c1ccc(/C=C2/C(=O)c3ccc(C(=O)O)cc3C2=O)cc1 | -3 | nt | 72* | nt | nt | -5 | -34
CC1(C)CN(c2ccc(N3CC(C)(C)C3=O)cc2)C1=O | -4 | 5 | -2 | 6 | 1 | 3 | nt
O=C(CCc1ccc(Oc2cc([N+](=O)[O-])cc([N+](=O)[O-])c2)cc1)Nc1cccc(Cl)c1 | 51 | -5 | 97* | nt | 11 | -2 | 78*
SMILES | CSC inhib | Calb FLC | MPTP block | Mdm2-MdmX inh | SKKanGAS inh | Beta apoptosis | MPTP counter | others
COC(=O)c1cc([N+](=O)[O-])c(C)c(C)n1 | nt | nt | 54* | nt | nt | nt | -2 | MPTP abs DR=>100;MPTP cs DR=>80
OCCNc1ncnc2c1cnn2Cc1ccccc1 | -7 | 2 | 0 | nt | 0 | -3 | nt
Cc1cc(OCC(=O)Nc2ccncc2)ccc1Br | 32 | -3 | 59* | 11 | -8 | -4 | 111*
CCOc1cc(CNCCO)cc(Br)c1OCc1cccs1 | 2 | -18 | 93* | 27 | -5 | 9 | 9 | MPTP abs DR=4.1*;MPTP cs DR=23*
CCC(=O)Nc1nc2c(c(=O)[nH]1)CCCC2 | 17 | -4 | -1 | 5 | -2 | 1 | nt
Cc1ccc(-n2c(Cl)c(Cl)nc(Cl)c2=O)cc1 | 91* | nt | 67* | nt | nt | 98* | 0
CN(C)C=NC(=O)/C(C#N)=C/c1ccccc1 | -12 | 4 | 1 | 18 | -13 | 0 | nt
CN(C)CCC(=O)N1c2ccccc2Sc2ccc(C(F)(F)F)cc21 | 11 | 3 | 0 | 26 | 0 | -3 | nt
Cc1cc(C)cc(-n2cccc2/C=C2/C(=N)N3C(=NC2=O)SN=C3S(C)(=O)=O)c1 | 72 | 9 | 63* | 21 | 71* | 2 | 50*
CC(C)(C)c1ccccc1OCC(=O)NCCCn1ccnc1 | 15 | 2 | -5 | 6 | 3 | -7 | nt
CCOC(=O)c1[nH]cnc1C(=O)N[C@@H](C)c1ccccc1 | -16 | nt | 0 | 16 | nt | -2 | nt
O=C(Nc1ccc(N2CCN(C(=O)c3ccco3)CC2)cc1)c1ccc([N+](=O)[O-])cc1Cl | 6 | 1 | -1 | 23 | 5 | 1 | nt
N#Cc1c(NCCN)nc(-c2ccco2)c2c1CCCC2 | 7 | -12 | 92* | 27 | 8 | 16 | -2 | MPTP abs DR=13*;MPTP cs DR=>80
O=C(Nc1cc(Sc2nc3ccccc3s2)cc([N+](=O)[O-])c1)c1cccc(F)c1F | 48 | 4 | 94* | 27 | 6 | nt | 71*
O=C(Nc1ccc(Br)cc1)c1cccc(S(=O)(=O)Nc2cnc3ccccc3c2)c1 | 51 | 21 | 108* | 24 | 36 | 38 | 74*
CC(=O)N1CCN(c2ccc(NC(=S)NC(=O)COc3ccc(C(C)(C)C)cc3)cc2)CC1 | 21 | 43 | 88* | 12 | 4 | 1 | 88*
